# Measured values published in PubChem BioAssay.
# Calls of active or inactive are those of the source. Unless noted, the rule behind the calls is not given here.
# Legend:
# [1] = A549 cell viability effects, profiling panel, calcein-AM fluorescence, 48 h, basal (AID 1162); conditions: higher = more signal; note: test concentration not given here
# [2] = adipocyte viability effects, profiling panel, cell-based, 3T3-L1 adipocytes, calcein-AM fluorescence, 48 h, basal (AID 1163); conditions: 3T3-L1 adipocytes viability, higher = more signal; note: test concentration not given here
# [3] = HepG2 cell viability effects, profiling panel, calcein-AM fluorescence, 48 h, basal (AID 1164); conditions: higher = more signal; note: test concentration not given here
# [4] = MM1S cell viability effects, profiling panel, calcein-AM fluorescence, 48 h, basal (AID 1165); conditions: higher = more signal;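 note: viability of MM1S multiple myeloma cells under basal unstimulated conditions; test concentration not given here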
# [5] = basal RPMI8226 viability, no added stimulus, profiling panel, cell-based, calcein-AM fluorescence, 48 h, PK04 Diversity Set (AID 1166); conditions: RPMI8226 myeloma viability, higher = more signal;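 note: cells grown under basal conditions without added stimulus; test concentration not given here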
# [6] = basal HepG2 mitochondrial membrane potential changes, profiling panel, cell-based, JC-1 fluorescence, 24 h, 100 nL compound (AID 1167); conditions: higher = more signal; note: test concentration not given here
# [7] = basal 3T3-L1 adipocyte mitochondrial potential changes, profiling panel, cell-based, JC-1 fluorescence, 3T3-L1 adipocytes, 24 h, 100 nL compound (AID 1168); conditions: JC-1 mitochondrial fluorescence, higher = more signal, called active from +8 up or from −8 down; note: test concentration not given here
# [8] = basal RPMI8226 mitochondrial membrane potential changes, profiling panel, cell-based, JC-1 fluorescence, 24 h, 100 nL compound (AID 1169); conditions: RPMI8226 myeloma, JC-1 mitochondrial potential fluorescence, higher = more signal; note: test concentration not given here
# [9] = basal MM1S mitochondrial membrane potential changes, profiling panel, cell-based, JC-1 fluorescence, 24 h, 100 nL compound (AID 1170); conditions: higher = more signal; note: test concentration not given here
# [10] = A549 lung cancer cell viability effects, profiling panel, resazurin fluorescence, 24 h, PK04 Diversity Set (AID 1171); conditions: higher = more signal, called active from +8 up or from −8 down; note: test concentration not given here
# [11] = HepG2 liver cancer cell viability effects, profiling panel, resazurin fluorescence, 24 h, PK04 Diversity Set (AID 1172); conditions: higher = more signal; note: test concentration not given here
# [12] = basal S. cerevisiae growth modulation, no modifier, primary screen, OD600, strain BY4716, 24 h, basal condition (AID 1173); conditions: OD600, 24 h, higher = more signal, called active from +8 up or from −8 down
# [13] = MM1S myeloma cell viability, profiling panel, resazurin fluorescence, basal, 24 h, PK04 Diversity Set (AID 1174); conditions: higher = more signal, called active from +8 up or from −8 down;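 note: MM1S multiple myeloma cell line; test concentration not given here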
# [14] = molecular target: Dihydroorotate dehydrogenase (quinone), mitochondrial (Plasmodium falciparum (isolate 3D7)) (UniProt Q08210); test: PfDHODH enzyme inhibitors, primary screen, biochemical, C-terminal His tag, absorbance 600 nm (AID 1175); conditions: DCIP absorbance 600 nm, higher = more signal, called active from +8 up or from −8 down;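 note: recombinant parasite enzyme with a five histidine tag at its C terminus; test concentration not given here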
# Dihydroorotate dehydrogenase (quinone), mitochondrial (Plasmodium falciparum (isolate 3D7)), sequence (Q08210 whole entry, looked up): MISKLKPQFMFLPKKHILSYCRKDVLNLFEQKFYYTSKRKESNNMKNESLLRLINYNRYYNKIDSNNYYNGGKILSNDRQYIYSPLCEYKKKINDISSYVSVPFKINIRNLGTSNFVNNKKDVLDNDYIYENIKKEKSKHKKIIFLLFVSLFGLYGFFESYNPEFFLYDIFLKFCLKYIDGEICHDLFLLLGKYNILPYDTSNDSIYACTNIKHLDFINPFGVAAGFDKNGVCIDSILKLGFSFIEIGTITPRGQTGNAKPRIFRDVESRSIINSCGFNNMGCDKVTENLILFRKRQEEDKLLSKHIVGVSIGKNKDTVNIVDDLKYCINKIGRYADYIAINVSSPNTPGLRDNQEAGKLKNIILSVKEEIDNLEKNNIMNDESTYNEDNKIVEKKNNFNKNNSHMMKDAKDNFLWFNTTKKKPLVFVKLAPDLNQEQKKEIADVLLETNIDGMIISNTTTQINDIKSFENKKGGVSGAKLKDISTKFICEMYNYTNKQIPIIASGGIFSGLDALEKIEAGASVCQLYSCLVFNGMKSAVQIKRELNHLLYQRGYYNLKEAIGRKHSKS
# [15] = P. aeruginosa biofilm formation inhibitors, primary screen, strain PAO1, LB-PBS medium, absorbance 600 nm (AID 1176); note: test concentration not given here; conditions: P. aeruginosa PAO1 growth/biofilm, A600, 12 h; higher = more signal
# [16] = S. cerevisiae RM11-1a growth modifiers, primary screen, strain RM11-1a, OD600, basal, 24 h (AID 1177); conditions: OD600, 24 h, higher = more signal, called active from +8 up or from −8 down;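 note: cultures grown under basal conditions with no added stressor; test concentration not given here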
# [17] = E. coli acrAB mutant growth effects, primary screen, E. coli filamentation inducers, strain DRC39, OD650, 24 h (AID 1178); conditions: higher = more signal, called active from +8 up or from −8 down;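 note: growth measured as culture turbidity by optical density at 650 nm; test concentration not given here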
# [18] = E. coli acrAB mutant growth effects, primary screen, E. coli filamentation inducers, strain DRC39, OD650, 48 h (AID 1179);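 note: screen aims at cell division blockers that make cells filament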; conditions: E. coli DRC39 delta-acrAB growth, higher = more signal, called active from +8 up or from −8 down
# [19] = RPMI8226 myeloma cell viability, profiling panel, resazurin fluorescence, basal, 24 h, PK04 Diversity Set (AID 1180); conditions: higher = more signal;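 note: RPMI8826 multiple myeloma cell line at 5000 cells per well; test concentration not given here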
# [20] = molecular target: E3 ubiquitin-protein ligase XIAP (Homo sapiens) (UniProt P98170); test: XIAP binders, primary screen, biophysical, small-molecule microarray, fluorescence 635 nm (AID 1181); conditions: small-molecule microarray binding, higher = more signal;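 note: score merges 667 nm emission and signal to noise over triplicate slides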
# E3 ubiquitin-protein ligase XIAP (Homo sapiens), sequence (P98170 whole entry, looked up): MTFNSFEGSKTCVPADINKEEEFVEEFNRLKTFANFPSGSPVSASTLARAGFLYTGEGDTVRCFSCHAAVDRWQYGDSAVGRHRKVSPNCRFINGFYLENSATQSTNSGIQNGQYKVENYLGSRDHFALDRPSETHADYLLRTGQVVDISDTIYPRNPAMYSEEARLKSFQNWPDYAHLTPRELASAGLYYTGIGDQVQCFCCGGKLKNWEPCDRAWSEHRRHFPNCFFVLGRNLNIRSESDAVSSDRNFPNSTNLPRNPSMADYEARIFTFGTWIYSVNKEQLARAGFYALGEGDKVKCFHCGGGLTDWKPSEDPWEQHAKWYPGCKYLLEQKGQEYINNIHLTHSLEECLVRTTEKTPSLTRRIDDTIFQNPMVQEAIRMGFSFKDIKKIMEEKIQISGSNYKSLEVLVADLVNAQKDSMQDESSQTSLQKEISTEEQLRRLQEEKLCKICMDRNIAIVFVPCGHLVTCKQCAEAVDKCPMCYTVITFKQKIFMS
Structure (SMILES),z-score [1],z-score [2],z-score [3],z-score [4],z-score [5],z-score [6],z-score [7],z-score [8],z-score [9],z-score [10],z-score [11],z-score [12],z-score [13],composite z-score [14],z-score [15],z-score [16],z-score [17],z-score [18],z-score [19],composite z-score [20]
CCCC=C(CCC)[C@@H](NC(=O)CCc1ccccc1)c1ccc(C(F)(F)F)cc1,-0.894,-0.265,-0.481,-1.2,-2.01,2.18,-0.933 (inactive),-0.0403,-0.774,0.569 (inactive),0.561,-0.357 (inactive),-0.407 (inactive),-1.39 (inactive),0.0944 (inactive),0.439 (inactive),0.0152 (inactive),-0.0054 (inactive),-0.581,0.0734
CCCCCN1CC=CC23O[C@@H]4C=CCOC(=O)[C@@H]4[C@H]2C(=O)N(CCO)[C@@H]3C1=O (stereo not given in full),-0.479,-0.609,0.0249,0.687,-0.285,-0.607,0.561 (inactive),0.174,-0.15,-0.0273 (inactive),0.815,0.201 (inactive),0.0974 (inactive),-0.693 (inactive),0.398 (inactive),-0.454 (inactive),-0.0666 (inactive),-0.193 (inactive),0.229,0.307
O=C1O[C@H](c2ccccc2)[C@H](c2ccccc2)N2[C@H]1[C@@H](C(=O)N1CCCCCCC1)[C@]1(C(=O)Nc3ccc(C#CC4(O)CCCCCC4)cc31)[C@H]2c1ccc(O)cc1,0.792,-0.597,1.68,-0.845,-1.59,-0.806,0.212 (inactive),-0.613,-0.515,0.0109 (inactive),0.114,-0.101 (inactive),-0.5 (inactive),0.0579 (inactive),0.875 (inactive),0.74 (inactive),0.799 (inactive),0.163 (inactive),0.295,0.322
COCC(=C=CC[C@@H](O)c1ccc(OCCO)cc1)CCO,1.46,0.376,0.875,0.676,0.786,1.32,0.87 (inactive),-0.756,-1.1,1.12 (inactive),1.37,-0.896 (inactive),1.1 (inactive),-0.789 (inactive),0.424 (inactive),0.453 (inactive),1.41 (inactive),1.23 (inactive),2.08,-0.0949
[N-]=[N+]=Nc1ccccc1C[C@@]1(C(=O)O)N=C(c2ccc(OCCCO)cc2)O[C@@H]1c1ccccc1N=[N+]=[N-],-0.404,-0.115,-0.36,-2.44,-2.44,-2.37,-0.74 (inactive),-0.56,-0.739,0.13 (inactive),0.628,-2.04 (inactive),-0.988 (inactive),-0.435 (inactive),0.879 (inactive),-1.23 (inactive),-0.258 (inactive),-0.69 (inactive),-0.955,-0.0374
Cc1ccc(S[C@]2(C(=O)NC(C)C)CC(=O)N(C(C)C)[C@@H]2c2ccc(CO)cc2I)cc1,0.931,-0.134,0.0096,-2.39,-1.38,1.09,0.389 (inactive),-0.312,-1.32,-0.0361 (inactive),0.197,-2.15 (inactive),-0.463 (inactive),0.0738 (inactive),0.444 (inactive),-0.471 (inactive),0.882 (inactive),-0.0992 (inactive),-1.72,0.158
C=CCC(OC(C)=O)[C@@H]1[C@@H](N(Cc2ccc(-c3cccc(C(F)(F)F)c3)o2)C(=O)c2ccc(C)cc2)c2cc(OCCCO)ccc2N1C(=O)Cc1ccc(OC)cc1 (stereo not given in full),1.22,0.608,2.12,-0.155,0.002,3.98,0.557 (inactive),-0.245,-0.83,1.25 (inactive),0.91,-0.455 (inactive),0.104 (inactive),-1.55 (inactive),-0.194 (inactive),0.74 (inactive),0.145 (inactive),1.11 (inactive),1.11,0.0871
O=C(O)[C@@H]1C[C@@H]2C(=O)N3CCC[C@H]3C(=O)N2[C@@H]1c1cccc(OCCO)c1,0.0951,0.717,-0.439,-0.456,-0.159,0.591,0.283 (inactive),0.817,0.718,-0.0326 (inactive),-0.188,-1.28 (inactive),-0.447 (inactive),-0.899 (inactive),0.547 (inactive),0.0761 (inactive),-0.185 (inactive),-0.685 (inactive),-0.0605,0.338
O=C(CS)NCCCCCNC(=O)[C@@H]1C[C@@H]2C(=O)N[C@@H](Cc3ccccc3)C(=O)N2[C@@H]1c1cccc(OCCO)c1,0.688,-0.284,1.18,0.57,0.521,1.51,0.19 (inactive),-0.203,-0.156,-0.488 (inactive),-0.528,0.0575 (inactive),-0.513 (inactive),-0.148 (inactive),0.0067 (inactive),0.647 (inactive),0.403 (inactive),0.801 (inactive),-0.0412,-0.0911
